Measured values from PubChem BioAssay AID743468 (Broad Institute, 2014).
The list shows a part of the results. Calls of active or inactive are those of the source.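 How the source made its calls: active means fitted curve reaching a 40% PDK4 expression rise at or below the top valid tested dose; inconclusive means no clear call, values can overlap the other calls; inactive means the rest, including shifts the wrong way.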

Experiment: change in PGC-1a target gene PDK4 expression, dose response, C2C12 myotubes, RT-qPCR, cherry-pick (AID 743468)
Conditions: PGC-1a adenovirus, PDK4 mRNA qPCR; series mostly up to 19.5 µM

N#Cc1ccc(-c2ccc(C3[C@@H]4CN(S(=O)(=O)c5ccc(F)cc5)C[C@H]3N4)cc2)cc1 (stereo partly specified)
outcome: inactive
